Assay outcomes as filed in PubChem.
pPAFAH inh = pPAFAH enzyme inhibitors, primary screen, biochemical, fluorescence polarization, human. inhibition, % at 3.39 µM. recombinant pPAFAH, FP-rhodamine probe fluorescence polarization. 330,000 compounds, 1.5% hits. Platelet-activating factor acetylhydrolase (Homo sapiens), Q13093. AID 463082, 2010;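 active = inhibition above the mean inhibition across the screen plus 3 SD, cut at about 25% in these data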;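 note: inhibitors block binding of the rhodamine activity-based probe so polarization drops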
Target sequence (Q13093 whole entry, looked up): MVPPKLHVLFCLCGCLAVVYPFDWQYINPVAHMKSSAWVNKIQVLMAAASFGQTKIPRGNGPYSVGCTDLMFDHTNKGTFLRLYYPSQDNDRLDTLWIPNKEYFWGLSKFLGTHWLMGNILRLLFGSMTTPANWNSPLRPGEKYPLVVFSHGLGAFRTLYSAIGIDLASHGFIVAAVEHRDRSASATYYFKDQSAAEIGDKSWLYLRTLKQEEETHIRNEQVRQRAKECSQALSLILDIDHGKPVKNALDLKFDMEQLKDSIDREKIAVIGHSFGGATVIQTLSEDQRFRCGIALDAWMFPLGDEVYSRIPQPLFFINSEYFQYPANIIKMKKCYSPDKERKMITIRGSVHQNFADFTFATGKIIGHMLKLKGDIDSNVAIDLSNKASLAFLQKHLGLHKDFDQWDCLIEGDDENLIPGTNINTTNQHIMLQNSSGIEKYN
HTRA1 inh = HTRA1 serine protease inhibitors, primary screen, biochemical, fluorescence polarization, HTS; 340,000 compounds, 0.5% hits; inhibition, % at 5.96 µM; recombinant HTRA1, FP-rhodamine activity-based probe; Q92743; in the data active = inhibition above about 36%
PAFAH2 inh = PAFAH2 enzyme inhibitors, primary screen, biochemical, fluorescence polarization, human | Platelet-activating factor acetylhydrolase 2, cytoplasmic (Homo sapiens), Q99487 | recombinant PAFAH2, FP-rhodamine activity probe | inhibition, % at 3.39 µM | 340,000 compounds, 0.99% hits | AID 492956, 2010;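 active = inhibition above the mean over all tested compounds plus 3 SD, cut at about 30% in these data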;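 note: inhibitors block probe labeling of enzyme so polarization drops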
PAFAH1B2 FP inh = PAFAH1B2 enzyme inhibitors, primary screen, biochemical, fluorescence polarization, human; Platelet-activating factor acetylhydrolase IB subunit alpha2 (Homo sapiens), P68402; AID 492953, 2010; 340,000 compounds, 1.2% hits; inhibition, % at 3.39 µM; recombinant PAFAH1B2, FP-rhodamine activity probe;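 active = inhibition above the mean of all tested compounds plus 3 SD, cut at about 24% in these data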
PAFAH1B3 FP inh = PAFAH1B3 enzyme inhibitors, primary screen, biochemical, fluorescence polarization, human; Platelet-activating factor acetylhydrolase IB subunit alpha1 (Homo sapiens), Q15102; recombinant PAFAH1B3, FP-rhodamine probe; inhibition, % at 3.39 µM; 340,000 compounds, 0.28% hits;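 active = inhibition above the screen-wide average of all tested compounds plus 3 SD, cut at about 25% in these data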
Target sequence (Q15102 whole entry, looked up): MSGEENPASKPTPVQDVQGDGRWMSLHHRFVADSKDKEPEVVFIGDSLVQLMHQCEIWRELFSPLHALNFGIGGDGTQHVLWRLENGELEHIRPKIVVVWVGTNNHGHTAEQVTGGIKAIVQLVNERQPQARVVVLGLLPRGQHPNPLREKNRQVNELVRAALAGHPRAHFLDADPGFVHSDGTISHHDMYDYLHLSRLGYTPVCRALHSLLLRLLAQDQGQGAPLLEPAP
DAGLB inhibitor = DAGLB lipase inhibitors, primary screen, biochemical, fluorescence, HTS; Diacylglycerol lipase-beta (Homo sapiens), Q8NCG7; HEK293T DAGLB membrane lysate, EnzChek fluorogenic substrate; inhibition, % at 5.17 µM; 340,000 compounds, 0.059% hits; AID 504411, 2011; in the data active = inhibition above about 34%
PAFAH2 confirm = PAFAH2 enzyme inhibitors, confirmation, biochemical, fluorescence polarization, human. shares compounds with PAFAH2 inh. recombinant PAFAH2, FP-rhodamine activity probe. inhibition, % at 3.39 µM. 2,300 compounds, 65% hits. AID 493030, 2011;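 active = mean inhibition over three repeats above a set limit taken from the earlier primary screen, cut at about 30% in these data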;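 note: inhibitor blocks binding of rhodamine activity probe so polarization falls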
PAFAH1B3 confirm = PAFAH1B3 enzyme inhibitors, confirmation, biochemical, fluorescence polarization, human; 390 compounds, 30% hits; inhibition, % at 3.39 µM; shares compounds with PAFAH1B3 FP inh; recombinant PAFAH1B3, FP-Rh activity-based probe;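 active = average inhibition over triplicate runs above the hit cutoff set in the earlier primary screen, cut at about 25% in these data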
DAGLB inh conf = DAGLB lipase inhibitors, retest, confirmation, biochemical, fluorescence, HEK293T membranes | shares compounds with DAGLB inhibitor | HEK293T DAGLB membrane lysate, EnzChek fluorogenic substrate | inhibition, % at 5.17 µM | 190 compounds, 73% hits;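 active = mean inhibition over triplicate wells above a set limit taken from the primary lipase screen, cut at about 34% in these data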
HTRA1 conf = HTRA1 protease inhibitors, retest, confirmation, biochemical, fluorescence polarization; inhibition, % at 5.96 µM; 1,600 compounds, 66% hits; shares compounds with HTRA1 inh; recombinant HTRA1, FP-rhodamine activity-based probe;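 active = mean inhibition over three repeats above a set limit taken from the earlier primary screen, cut at about 37% in these data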;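 note: inhibitors block probe binding so polarization drops and inhibition rises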
Each line names hits and unclear results; the compound was inactive in the other large screens (follow-up assays come after a bar, where shown). An excerpt weighted towards active compounds, which were near 2.8% of everything screened.

Cc1ccccc1C(=O)Nc1ccc(C(=O)N/N=C/c2ccc(O)c(Br)c2)cc1	none
COc1cc(C(=O)N/N=C/c2cn(Cc3cccc(F)c3)c3ccccc23)ccc1O	PAFAH1B3 FP inh 34 (no result: pPAFAH inh) | PAFAH1B3 confirm inactive
Cc1ccc(OCCC(=O)OCC(=O)Nc2ccc(N3CCOCC3)cc2)cc1	none
O=C(O)c1ccccc1Nc1ccccc1C(=O)O	none
CC1CCC(NC(=O)C2CCN(C(=O)Nc3ccccc3)CC2)CC1 (stereo not given)	none
O=c1c2ccccc2nc(COc2ccccc2)n1/N=C/c1ccc(O)c(O)c1	HTRA1 inh 72, PAFAH2 inh 30 | PAFAH2 confirm inactive | HTRA1 conf 82
O=S(=O)(NCc1ccccc1)NCc1cccc(C(F)(F)F)c1	none
O=C(O)c1ccc(NC2=C(n3nnc4ccccc43)C(=O)c3ccccc3C2=O)cc1	PAFAH1B3 FP inh 29 | PAFAH1B3 confirm 26
Cc1ccc(NCC(=O)N/N=C/c2ccncc2)cc1	none
Cc1ccccc1NC(=O)COC(=O)c1ccc2c(c1)OCCO2	PAFAH2 inh 58 (no result: pPAFAH inh) | PAFAH2 confirm 52
Cc1ccc(S(=O)(=O)Nc2ccccc2)cc1[N+](=O)[O-]	none (no result: pPAFAH inh)
Cc1ccc(S(=O)(=O)N(C)CC(=O)Oc2ccc(-c3nnco3)cc2)cc1	none
Cc1ccc(NC(=O)COC(=O)c2ccc3c(c2)OCO3)cc1S(=O)(=O)N1CCCCC1	PAFAH2 inh 69.0 | PAFAH2 confirm 63.0
Cc1nn(CC(C)C)c(Cl)c1C(=O)NCC1CCCO1 (stereo not given)	none (no result: pPAFAH inh, PAFAH2 inh, PAFAH1B2 FP inh, PAFAH1B3 FP inh)
O=C1CSC(=S)N1N=Cc1c(O)ccc2ccccc12	HTRA1 inh 37, PAFAH2 inh 42 (no result: pPAFAH inh) | PAFAH2 confirm 34 | HTRA1 conf 41
CCOc1ccccc1C(=O)NC1CCNCC1	none
Cc1ccc(NC(=O)CNC(=O)c2ccc(OC(F)F)cc2)cc1S(=O)(=O)N1CCCCCC1	none (no result: pPAFAH inh)
N/C(Cc1cccc2ccccc12)=N\OC(=O)c1ccc2c(c1)OCO2	HTRA1 inh 43, PAFAH2 inh 81 | PAFAH2 confirm 78 | HTRA1 conf inactive
O=C(/C=C/c1ccco1)NC(=S)Nc1ccccc1O	none (no result: HTRA1 inh, PAFAH2 inh, PAFAH1B2 FP inh, PAFAH1B3 FP inh, DAGLB inhibitor)
CSc1ccc(C2NN=C(c3ccccc3)S2)cc1 (stereo not given)	none (no result: HTRA1 inh, PAFAH2 inh, PAFAH1B2 FP inh, PAFAH1B3 FP inh, DAGLB inhibitor)
CC(=O)Nc1ccc(S(=O)(=O)/N=C2\C(=O)c3ccccc3C([O-])=C2n2cc[n+](-c3ccccn3)c2)cc1	PAFAH1B3 FP inh 38 | PAFAH1B3 confirm inactive
CCCN1CCCc2cc(CN)ccc21	PAFAH1B3 FP inh 30 | PAFAH1B3 confirm inactive
CSc1nc(NCc2ccco2)c2sc3nc(C(C)C)c4c(c3c2n1)CC(C)(C)OC4	none
O=c1ccn(CCCBr)c(=O)[nH]1	none
O=C(NCCc1cccc(Cl)c1)c1cccc(-n2cnnn2)c1	none (no result: pPAFAH inh)
O=C(NC(=S)NNC(=O)c1ccccc1O)c1cccs1	HTRA1 inh 56, PAFAH2 inh 45 | PAFAH2 confirm 36 | HTRA1 conf 54
COc1cc(/C=C2\SC(=O)N(c3ccccc3Cl)C2=O)cc([N+](=O)[O-])c1O	PAFAH2 inh 36, DAGLB inhibitor 42 (no result: pPAFAH inh) | PAFAH2 confirm inactive | DAGLB inh conf 38
CN1CCCC(OC(=O)c2ccc(C(C)(C)C)cc2)C1 (stereo not given)	none
O=C(NN=c1c(=O)c2ccccc2c1=O)c1ccccc1	PAFAH1B3 FP inh 38 | PAFAH1B3 confirm 32
O=C(CCS(=O)(=O)c1ccc(Br)cc1)N1CCN(c2ccccc2)CC1	PAFAH2 inh 32.5 | PAFAH2 confirm inactive
CCCC(=O)NC(c1ccc(OC)cc1)c1ccc2cccnc2c1O (stereo not given)	none
CCOc1cccc(/C=N/NC(=S)Nc2ccccc2[N+](=O)[O-])c1O	HTRA1 inh 54, PAFAH2 inh 45 | PAFAH2 confirm inactive | HTRA1 conf 51
CC(=O)C(Cc1ccccc1)NC(=O)COC(=O)c1cccc(C)c1[N+](=O)[O-] (stereo not given)	PAFAH2 inh 35.5 | PAFAH2 confirm inactive
CCOc1cc(C(=O)NCCC(=O)N2CCC3(CC2)NCCc2[nH]cnc23)cc(OCC)c1OCC	none
COc1ccc(/C=C/C(=O)OCC(=O)NCCC2=CCCCC2)cc1S(=O)(=O)N1CCOCC1	PAFAH2 inh 65 | PAFAH2 confirm 44
CCc1ccc(/C=C/C(=O)C2C(=O)c3ccccc3C2=O)cc1	PAFAH1B3 FP inh 28 | PAFAH1B3 confirm inactive
COc1ccc(NC(=O)COC(=O)C2CCCCC2)c([N+](=O)[O-])c1	PAFAH2 inh 29.7 | PAFAH2 confirm inactive
COc1cc2c(cc1OC)C(c1ccc(Br)cc1)NC(=O)C2 (stereo not given)	none (no result: pPAFAH inh)
Nc1ccc(Cn2ccc3c4c(N)nc(N)nc4ccc32)cc1	none (no result: pPAFAH inh)
C=CCn1c(NC(=O)c2ccc(Br)o2)c(S(=O)(=O)c2ccccc2)c2nc3ccccc3nc21	PAFAH1B3 FP inh 53 | PAFAH1B3 confirm inactive
O=C1c2ccc([N+](=O)[O-])cc2C(=O)N1c1ccc(Cl)cn1	none
COc1ccc2cc(C(C)C(=O)Nc3cccc(S(=O)(=O)N(C)C)c3)ccc2c1 (stereo not given)	none
CCc1cccc2c(N=O)c(O)[nH]c12	PAFAH1B3 FP inh 28 | PAFAH1B3 confirm inactive
O=c1oc(-c2ccco2)nc2c1cnn2-c1ccccc1	PAFAH2 inh 85.4 | PAFAH2 confirm 59.3
O=C(c1ccc(Oc2ccc(C(F)(F)F)cc2[N+](=O)[O-])cc1)N1CCOCC1	PAFAH2 inh 34.4 | PAFAH2 confirm inactive
CCOC(=O)c1ccc(N2CCN(c3ccccc3F)CC2)c(NC(=O)Nc2ccccc2)c1	none
